Experiment [1] in a line: NCI Yeast Anticancer Drug Screen. Data for the rad50 strain (AID 155).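 Note: 0% = growth of vehicle-only cultures of the same strain.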 Particulars: S. cerevisiae rad50 strain growth inhibition, active compounds read high. In a few lines:
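Genetically altered yeast (DNA repair pathway); compound treatment; growth inhibition vs vehicle ctrl.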

A short description of experiment [2]: NCI Yeast Anticancer Drug Screen. Data for the mec2-1 strain (AID 157). Particulars: S. cerevisiae mec2-1 strain, active compounds read high. The essentials:
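Test agents were screened against the mec2-1 yeast strain, with defined DNA repair or cell cycle alteration. Growth was scored as inhibition against vehicle-only controls.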

A short description of experiment [3]: NCI Yeast Anticancer Drug Screen. Data for the sgs1 mgt1 strain (AID 161).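 Note: 0% = growth of cultures given vehicle only.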 Particulars: S. cerevisiae sgs1 mgt1 strain, active compounds read high. The essentials:
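Read-out: growth inhibition vs vehicle controls. Cells: mutant yeast strain deficient in DNA damage repair.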

Experiment [4] is described as follows: NCI Yeast Anticancer Drug Screen. Data for the cln2 rad14 strain (AID 165).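 Note: 0% = growth equal to vehicle treated cultures.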 Particulars: S. cerevisiae cln2 rad14 strain, active compounds read high. In a few lines: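 Growth of compound-exposed yeast (cln2 rad14 genotype) measured and expressed as inhibition relative to vehicle.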
Experiment [5] in a line: NCI Yeast Anticancer Drug Screen. Data for the bub3 strain (AID 167). Particulars: S. cerevisiae bub3 mutant strain, active compounds read high. The essentials: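 Yeast carrying a defined mutation is treated with each compound, and growth is compared with that of vehicle-exposed cells to give inhibition.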
Experiment [6] is described as follows: NCI Yeast Anticancer Drug Screen. Data for the mlh1 rad18 strain (AID 175). Particulars: S. cerevisiae mlh1 rad18 strain growth inhibition, active compounds read high. The essentials: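 In this whole-cell yeast screen, a strain with altered DNA damage repair is challenged with compound, and its growth is measured against matched vehicle-treated controls.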
The mark [7] stands for this setting: at 5.0 µM (retest, dose inferred, filed as 0.5).
Where [8] appears, read: at 50.0 µM (retest, dose inferred, filed as 5.0).

About 79,000 compounds went through this panel and 15% of them were active in at least one assay; those are over-represented in the sample as a whole. A number with no mark means an inactive call. Active and inactive are the calls of the source. Cut-off read from the data, not from the text of the source: active = growth inhibition above about 70%; inactive = the rest.

In the case of `CNc1ncnc2nc(C)[nH]c12`, the growth inhibition in experiment [1] (setting [7]) is 0%; in experiment [1] (setting [8]), 20%; in experiment [2] (setting [7]) it was -3%; in experiment [2] (setting [8]) it was 3%; in experiment [3] (setting [7]), 0%; in experiment [3] (setting [8]) it was 16%. In addition, the growth inhibition in experiment [4] (setting [7]) is 2%; in experiment [4] (setting [8]), -4%; in experiment [5] (setting [7]) it was 1%; in experiment [5] (setting [8]) it was 2%.

As to `C=C1C(=O)OC2CC1C(OC(=O)/C=C/c1ccccc1)C/C(C)=C/CC/C(C)=C/CCC2(C)O` (centres undefined), the growth inhibition in experiment [1] (setting [7]) was 50%; in experiment [1] (setting [8]) it was 93% (active); in experiment [1] (at 50.0 µM), 82.8% (active); in experiment [2] (setting [7]), 54%; in experiment [2] (setting [8]), 96% (active); in experiment [2] (at 50.0 µM) it was 81.7% (active). In addition, the growth inhibition in experiment [3] (setting [7]) is 60%; in experiment [3] (setting [8]), 95% (active); in experiment [3] (at 50.0 µM), 84.8% (active); in experiment [5] (setting [7]), 88% (active); in experiment [5] (setting [8]) it was 95% (active); in experiment [5] (at 50.0 µM), 80% (active). For the same compound, the growth inhibition in experiment [6] (setting [7]) was 77% (active); in experiment [6] (setting [8]), 94% (active); in experiment [6] (at 50.0 µM), 75.9% (active).

Consider `O=C(NNc1ccccc1)OCc1ccccc1`, for which the growth inhibition in experiment [1] (setting [7]) is 41%; in experiment [1] (setting [8]), 79% (active); in experiment [1] (at 50.0 µM), 55%; in experiment [2] (setting [7]) it was 43%; in experiment [2] (setting [8]), 86% (active); in experiment [2] (at 50.0 µM), 20.5%. The growth inhibition in experiment [3] (setting [7]) is 42%; in experiment [3] (setting [8]), 95% (active); in experiment [4] (setting [7]) it was 55%; in experiment [4] (setting [8]), 97% (active); in experiment [5] (setting [7]), 50%; in experiment [5] (setting [8]), 94% (active). The values for the growth inhibition in experiment [6] (setting [7]), in experiment [6] (setting [8]) and in experiment [6] (at 50.0 µM) were 29%, 84% (active) and 32.5%, respectively.

Regarding `C/C(=N\NC(=S)N(C)C)c1ccccn1`, the growth inhibition is 94% (active) in experiment [1] (setting [7]); 98% (active) in experiment [1] (setting [8]); 92% (active) in experiment [2] (setting [7]); 99% (active) in experiment [2] (setting [8]); 93% (active) in experiment [3] (setting [7]); 99% (active) in experiment [3] (setting [8]). For the same compound, the growth inhibition is 88.6% (active) in experiment [3] (at 50.0 µM); 91% (active) in experiment [4] (setting [7]); 97% (active) in experiment [4] (setting [8]); 89.3% (active) in experiment [4] (at 50.0 µM); 95% (active) in experiment [5] (setting [7]); 99% (active) in experiment [5] (setting [8]). Also, the growth inhibition in experiment [5] (at 50.0 µM) is 88.7% (active); in experiment [6] (setting [7]), 95% (active); in experiment [6] (setting [8]), 98% (active).

`C/C(=N\NC(=S)N1CCC1)c1ccccn1`: the growth inhibition in experiment [1] (setting [7]) was 91% (active); in experiment [1] (setting [8]), 96% (active); in experiment [2] (setting [7]), 88% (active); in experiment [2] (setting [8]) it was 98% (active); in experiment [3] (setting [7]) it was 92% (active); in experiment [3] (setting [8]), 99% (active). Also, the growth inhibition is 87.8% (active) in experiment [3] (at 50.0 µM); 93% (active) in experiment [4] (setting [7]); 96% (active) in experiment [4] (setting [8]); 87% (active) in experiment [4] (at 50.0 µM); 94% (active) in experiment [5] (setting [7]); 98% (active) in experiment [5] (setting [8]). Besides, the growth inhibition was 87.5% (active) in experiment [5] (at 50.0 µM), 93% (active) in experiment [6] (setting [7]) and 96% (active) in experiment [6] (setting [8]).

For `Oc1ccc(/C=C/c2ccc(Cl)cc2)cc1`, the growth inhibition in experiment [1] (setting [7]) is -26%; in experiment [1] (setting [8]), 97% (active); in experiment [2] (setting [7]), 5%; in experiment [2] (setting [8]), 98% (active); in experiment [3] (setting [7]), 4%; in experiment [3] (setting [8]), 97% (active). Besides, the growth inhibition was 7% in experiment [4] (setting [7]); 97% (active) in experiment [4] (setting [8]); 10% in experiment [5] (setting [7]); 98% (active) in experiment [5] (setting [8]); 13% in experiment [6] (setting [7]); 96% (active) in experiment [6] (setting [8]).

On to `C=CCCCCCCCCC(=O)NN`, for which the growth inhibition was 18% in experiment [1] (setting [7]); 92% (active) in experiment [1] (setting [8]); -1% in experiment [2] (setting [7]); 79% (active) in experiment [2] (setting [8]); 15% in experiment [3] (setting [7]); 92% (active) in experiment [3] (setting [8]). For the same compound, the growth inhibition is -8% in experiment [4] (setting [7]); 81% (active) in experiment [4] (setting [8]); 0% in experiment [5] (setting [7]); 85% (active) in experiment [5] (setting [8]); -25% in experiment [6] (setting [7]); 91% (active) in experiment [6] (setting [8]).

For `Cc1ccc(Nc2n[nH]c(=S)s2)cc1F`, the growth inhibition in experiment [1] (setting [7]) is 37%; in experiment [1] (setting [8]), 90% (active); in experiment [1] (at 50.0 µM), 85.8% (active); in experiment [2] (setting [7]) it was 46%; in experiment [2] (setting [8]) it was 93% (active); in experiment [2] (at 50.0 µM), 78.2% (active). For the same compound, the growth inhibition was 8% in experiment [3] (setting [7]); 79% (active) in experiment [3] (setting [8]); 49% in experiment [4] (setting [7]); 80% (active) in experiment [4] (setting [8]); 28% in experiment [5] (setting [7]); 80% (active) in experiment [5] (setting [8]). Moreover, the figures for the growth inhibition in experiment [6] (setting [7]), in experiment [6] (setting [8]) and in experiment [6] (at 50.0 µM) were 27%, 84% (active) and 77.2% (active), respectively.

In the case of `CC1(c2ccc(O)cc2)CCC(C(C)(C)c2ccc(O)cc2)CC1` (centres undefined), the growth inhibition in experiment [1] (setting [7]) was 41%; in experiment [1] (setting [8]), 99% (active); in experiment [1] (at 50.0 µM) it was 90.5% (active); in experiment [2] (setting [7]), 46%; in experiment [2] (setting [8]) it was 100% (active); in experiment [2] (at 50.0 µM) it was 91.9% (active). Moreover, the growth inhibition in experiment [3] (setting [7]) was 80% (active); in experiment [3] (setting [8]), 97% (active); in experiment [4] (setting [7]) it was 60%; in experiment [4] (setting [8]) it was 97% (active); in experiment [5] (setting [7]), 89% (active); in experiment [5] (setting [8]), 96% (active). The growth inhibition in experiment [6] (setting [7]) is 44%; in experiment [6] (setting [8]), 100% (active); in experiment [6] (at 50.0 µM) it was 91.1% (active).

As for `COC(=O)c1ccc(Cl)c(NN)c1`, the growth inhibition in experiment [1] (setting [7]) was 49%; in experiment [1] (setting [8]), 66%; in experiment [1] (at 50.0 µM), 90.4% (active); in experiment [2] (setting [7]), 29%; in experiment [2] (setting [8]) it was 59%; in experiment [2] (at 50.0 µM), 92.8% (active). For the same compound, the growth inhibition is 86% (active) in experiment [3] (setting [7]); 98% (active) in experiment [3] (setting [8]); 61% in experiment [4] (setting [7]); 99% (active) in experiment [4] (setting [8]); 93% (active) in experiment [5] (setting [7]); 99% (active) in experiment [5] (setting [8]). The growth inhibition in experiment [6] (setting [7]) is 38%; in experiment [6] (setting [8]) it was 42%; in experiment [6] (at 50.0 µM), 88.7% (active).

These data come from PubChem BioAssay (NCI).
